Hits are enriched below; roughly 21% of the tested compounds scored in any of these assays.
Pf growth 96h: inhibits malaria parasite growth, 96 h; P. falciparum luciferase reporter growth, 96 h; Potency, µM (highest dose often 28.7 µM), for inactives: at the top dose activity change, negative = inhibition, actives largely listed as inhibitors; 320,000 compounds, 6.9% hits; AID 504834; active = well fitted inhibition curve with a large enough effect; inconclusive = small, poorly fitted or top-dose-only effect, or another doubt; inactive = no such curve, though single readings can be large or run the other way; also: potency is read from the fitted curve at half-maximal effect; % is scaled to controls: 0 for no effect and ±100 for the full control effect
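Erythrocytes infected with luciferase-expressing P. falciparum were dispensed at 2% hematocrit and 0.05% parasitemia (final), then incubated with compounds 96 hours at 37 C in 5% CO2. Luminescence after detection reagent addition reported growth.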
NS1 inh: influenza NS1 inhibition; 270,000 compounds, 0.4% hits; AID 2326; Potency, µM (series often up to 46.1 µM), for the others: at the top dose activity, positive = more growth; also: potency is read from the fitted curve at half-maximal effect; actives are rising curves; nearly all actives have a fitted effect of over 50% in size
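Growth recovery, yeast-based: influenza A NS1 expressed in S. cerevisiae causes slow growth, and suppressors are detected by OD600. The parent strain without NS1 is used as positive control.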
Pf growth 48h: inhibits P. falciparum growth in the first generation, 48 h; 310,000 compounds, 5.9% hits; AID 504832; Potency, µM (doses to about 28.7 µM), inactives show at the top dose activity change, negative = inhibition, most hits filed as inhibitors; P. falciparum luciferase growth in erythrocytes, 48 h; active = well fitted inhibition curve with a large enough effect; inconclusive = small, poorly fitted or top-dose-only effect, or another doubt; inactive = no such curve, though single readings can be large or run the other way; also: potency is read from the fitted curve at half-maximal effect; % is scaled to controls: 0 for no effect and ±100 for the full control effect
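Read-out is firefly luciferase luminescence from an integrated reporter in P. falciparum, so falling signal marks reduced parasite growth. Infected erythrocytes were at 2% hematocrit and 0.1% parasitemia (final) in Albumax-supplemented RPMI 1640.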
Shiga inhibitor: blocks Shiga toxin action in Vero cells. Vero cells, Shiga toxin protein synthesis inhibition reporter. inhibition, % at 38.7 µM. 290,000 compounds, 9.2% hits. AID 2315; in the data active = inhibition mostly above about 28%, no sharp cut-off; inactive = mostly below about 43%; also: 0% is about no effect
Cycloheximide cs: affects cycloheximide protein synthesis inhibition readout, counter-screen; max response, %; 300,000 compounds, 12% hits; cell reporter, cycloheximide protein synthesis inhibition counterscreen; AID 2314; in the data active = max response mostly above about 13%, no sharp cut-off; inactive = mostly below about 14%; also: read at 38.3 µM for the half of the compounds with a filed dose; 0% is about no effect
SARS PLpro yeast: inhibitors of SARS-CoV papain-like protease in yeast; S. cerevisiae expressing SARS-CoV PLpro, growth rescue; Potency, µM (highest dose often 32.9 µM), for the others: at the highest dose activity, positive = growth rescue, usual class: activators; 330,000 compounds, 0.19% hits; also: potency is read from the fitted curve at half-maximal effect; 0% is about no effect; nearly all actives have a fitted effect of over 55% in size
Starred values were filed as active, the others as inactive. Unless noted, calls follow the shape of the full dose curve.

Results for Cc1cc(C)cc(NC(=O)COC(=O)c2n[nH]c3ccccc23)c1 ?
Pf growth 96h: 76%; Pf growth 48h: 55%; Shiga inhibitor: 65*; Cycloheximide cs: 31; SARS PLpro yeast: 0%

How did O=c1c2ccccc2c2c(O)nc(-c3ccccc3)n2n1Cc1ccccc1 do in these assays?
NS1 inh: 3%; Pf growth 48h: inconclusive; Shiga inhibitor: -19; Cycloheximide cs: 1; SARS PLpro yeast: 3%

What do the screens show for `O=C(CNc1ccc2ccccc2c1)N/N=C/c1cc2ccccc2nc1Cl`?
Pf growth 96h: 16%; NS1 inh: 24%; Pf growth 48h: inconclusive; Shiga inhibitor: 32; Cycloheximide cs: 9; SARS PLpro yeast: -46%

How did COc1c(S(=O)(=O)NCCCn2ccnc2)ccc(Cl)c1Cl do in these assays?
Pf growth 96h: 5%; NS1 inh: -6%; Pf growth 48h: inconclusive; Shiga inhibitor: -3; Cycloheximide cs: -2; SARS PLpro yeast: -1%

How did Oc1oc(-c2ccccc2)nc1/C=N/c1nccs1 do in these assays?
Pf growth 96h: 91%; NS1 inh: -7%; Pf growth 48h: 36%; Shiga inhibitor: active; Cycloheximide cs: 33*; SARS PLpro yeast: -22%

How did CN(C)C(=O)CSc1ccc(S(=O)(=O)N2CCOCC2)cn1 do in these assays?
Pf growth 96h: -30%; Pf growth 48h: -15%; SARS PLpro yeast: 3%

How did CN1C=CC=C/C1=C(\C#N)c1nc2ccccc2[nH]1 do in these assays?
Pf growth 96h: 24%; NS1 inh: -7%; Shiga inhibitor: -13; Cycloheximide cs: -2; SARS PLpro yeast: -10%

What do the screens show for `COCCNC(=S)N/N=C/c1c2ccccc2cc2ccccc12`?
Pf growth 96h: 3.7µM*; NS1 inh: -4%; Pf growth 48h: 6.6µM*; Shiga inhibitor: 40; Cycloheximide cs: 7; SARS PLpro yeast: -1%

What do the screens show for `COc1ccccc1CNC(=O)[C@H](C)NC(=O)C1CCN(C(=O)[C@@H](N)C(C)C)CC1`?
Pf growth 96h: 32%; NS1 inh: -4%; Pf growth 48h: 8%; Shiga inhibitor: 1; Cycloheximide cs: -3; SARS PLpro yeast: -5%

Results for COCCNC(=O)c1cc(-c2ccccc2C)nn1CC1CC(c2cccnc2)=NO1 (stereo not drawn) ?
SARS PLpro yeast: -30%

Results for COc1cccc(C2C(C#N)=C(N)OC3=C2C(=O)CC(c2ccco2)C3)c1OCc1ccc(F)cc1 (stereo not drawn) ?
Pf growth 96h: 65%; NS1 inh: -24%; Pf growth 48h: 6.6µM*; Shiga inhibitor: -8; Cycloheximide cs: -4; SARS PLpro yeast: -5%

What do the screens show for `CCc1ccc(NC(=O)CCn2nc(C)c(S(=O)(=O)N3CCCCC3)c2C)cc1`?
Pf growth 96h: 31%; NS1 inh: 3%; Pf growth 48h: 9%; Shiga inhibitor: -8; Cycloheximide cs: -5; SARS PLpro yeast: 2%

How did COCCN1CCCC(CNCc2cn(C)nc2-c2ccc(Oc3ccccc3)cc2)C1 (stereo not drawn) do in these assays?
Pf growth 96h: inconclusive; NS1 inh: 2%; Pf growth 48h: 6.6µM*; Shiga inhibitor: -8; Cycloheximide cs: -3; SARS PLpro yeast: 0%

What do the screens show for `COc1ccccc1N1CCN(C2CCN(C(=O)c3cccc(F)c3)CC2)CC1`?
Pf growth 96h: 13µM*; NS1 inh: 3%; Pf growth 48h: -15%; Shiga inhibitor: -3; Cycloheximide cs: -3; SARS PLpro yeast: 11%

Results for C=CCSC1=N/C(=C\c2cc(OCC)c(OC(C)=O)c([N+](=O)[O-])c2)C(=O)S1 ?
Pf growth 96h: inconclusive; NS1 inh: -1%; Pf growth 48h: 1%; Shiga inhibitor: 18; Cycloheximide cs: 6; SARS PLpro yeast: -39%

What do the screens show for `Cc1ccc(OCC(=O)N(Cc2nnc(-c3ccccc3Cl)o2)C2CC2)cc1C`?
Pf growth 96h: -16%; Pf growth 48h: inconclusive; SARS PLpro yeast: -1%

Results for O=[N+]([O-])c1ccccc1/C=C/CN1CCCCC1 ?
Pf growth 96h: 4%; NS1 inh: 4%; Pf growth 48h: 7%; Shiga inhibitor: -19; Cycloheximide cs: -1; SARS PLpro yeast: 1%

What do the screens show for `COc1cccc(OC)c1C(=O)NC(=S)NCc1cccnc1`?
Pf growth 96h: -31%; NS1 inh: -14%; Pf growth 48h: 83%; Shiga inhibitor: -3; Cycloheximide cs: 1; SARS PLpro yeast: -1%

Results for C=CCN1C(=O)c2ccc(C(=O)N3CCN(S(=O)(=O)c4ccccc4Br)CC3)cc2C1=O ?
Pf growth 96h: -30%; Pf growth 48h: 8%; SARS PLpro yeast: 0%

What do the screens show for `O=c1cc(NCc2ccco2)[nH]c(=O)n1-c1ccc(Br)cc1`?
Pf growth 96h: 9.3µM*; NS1 inh: 12%; Pf growth 48h: -7%; Shiga inhibitor: 1; Cycloheximide cs: -1; SARS PLpro yeast: 20%

Results for CC(O)CNc1cnccn1 (stereo not drawn) ?
Pf growth 96h: 54%; Pf growth 48h: -5%; Shiga inhibitor: -5; Cycloheximide cs: 5; SARS PLpro yeast: 5%

How did COc1cc(/C=C/C(=O)c2ccc(C)cc2)ccc1OCC#N do in these assays?
Pf growth 96h: inconclusive; NS1 inh: -46%; Pf growth 48h: inconclusive; Shiga inhibitor: 107*; Cycloheximide cs: 81*; SARS PLpro yeast: 12%

Results for CCc1ccc(-c2cc(C(F)(F)F)n3nc(C(=O)Nc4cnn(Cc5ccc(C)cc5)c4)cc3n2)s1 ?
Pf growth 96h: 4.7µM*; NS1 inh: 2%; Shiga inhibitor: -10; Cycloheximide cs: -6; SARS PLpro yeast: 1%

How did O=C(Nc1ccc2c(c1)OCO2)c1cnn2cccnc12 do in these assays?
NS1 inh: 0%; Pf growth 48h: 283%; Shiga inhibitor: 74*; Cycloheximide cs: 49*; SARS PLpro yeast: -4%

Results for CCC(=O)N1CCN(c2ccc(NC(=O)c3ccc([N+](=O)[O-])o3)cc2Cl)CC1 ?
Pf growth 96h: 14%; Pf growth 48h: inconclusive; Shiga inhibitor: -35; Cycloheximide cs: -23; SARS PLpro yeast: -24%

How did COCCNC(=O)[C@@]1(Cc2ccccc2)C=C[C@@H](C)N1C(C)=O do in these assays?
Pf growth 96h: -6%; NS1 inh: 5%; Pf growth 48h: 31%; Shiga inhibitor: 45*; Cycloheximide cs: 38*; SARS PLpro yeast: -3%

How did O=C(Nc1ccc(F)cc1)N1CCN(c2ncccn2)CC1 do in these assays?
Pf growth 96h: -9%; NS1 inh: 1%; Pf growth 48h: -14%; Shiga inhibitor: 22; Cycloheximide cs: -2; SARS PLpro yeast: 0%

How did CC(C)(C)N1C(=O)[C@H]2[C@@H](c3ccc(Br)cc3)N3C(=O)N(c4ccccc4)C(=O)[C@@]3(C)[C@H]2C1=O do in these assays?
Pf growth 96h: 13µM*; NS1 inh: 3%; Pf growth 48h: inconclusive; Shiga inhibitor: -2; Cycloheximide cs: -4; SARS PLpro yeast: -4%

What do the screens show for `Cc1ccc(C2(C)CC(C)(C)N(C(=O)CSc3nnc(C)s3)c3ccccc32)cc1` (stereo not drawn)?
Pf growth 96h: inconclusive; NS1 inh: 12%; Pf growth 48h: 13µM*; Shiga inhibitor: -11; Cycloheximide cs: 1; SARS PLpro yeast: -47%

How did CN(C)C(CNC(=O)c1ccc(S(=O)(=O)Nc2cccc(C(F)(F)F)c2)cc1)c1ccco1 (stereo not drawn) do in these assays?
Pf growth 96h: -7%; Pf growth 48h: inconclusive

Bioassay records: PubChem BioAssay, National Center for Advancing Translational Sciences (NCATS)
